Here are results for 50 compounds from ChEMBL document CHEMBL4513216, “Probing the Open Global Health Chemical Diversity Library for Multistage-Active Starting Points for Next-Generation Antimalarials” (ACS Infect Dis, 2020).

Hit rate of the full screen: of about 65,000 compounds, about 2,100 (3.2%) showed an effect of 50% or more. The median lay at about -52%. The sample as a whole holds a higher share of strong results than the screen did.

The test system of this assay is Plasmodium falciparum. The assay can be described thus: Screen against P. falciparum Asexual Blood Stage (ABS), at 5uM. The assay is classed as functional, Dd2. As to conditions: tested at 5 uM.
For the compound `CN(C)[C@@H]1CCN(c2ncc(F)cn2)[C@H]1Cc1ccccc1`, the INHIBITION stood at 89%. `O=C(c1nc(=O)[nH]c2ccccc12)N1CCCC2(CCNC2)C1` (stereo not given): the INHIBITION is reported as -74.6%. For the compound `CN1CCN(S(=O)(=O)C2CC2)Cc2cccnc21`, the INHIBITION was -77.8%. The figure for `COCCN1C(=O)CC[C@@H]2[C@@H]1CCN2Cc1c(C)noc1C` is -35.6%; for `CN(C)C(=O)CN1C[C@@H]2OCCN(c3ncc(F)cn3)[C@@H]2C1` it is -196%; for `CCCN1C[C@@H]2CC[C@H]1CN(C(=O)Cc1c(C)[nH]c(CC)nc1=O)C2` it is -19.6%. `CO[C@@H]1CCN(Cc2ccoc2)C[C@@H]1Cc1ccccc1`: the INHIBITION was determined as 89%. Regarding `CN(C[C@H]1CN2CC[C@H]1C[C@@H]2CNC(=O)c1ccco1)c1ccccc1`, the INHIBITION was 71.2%. As for `COc1ncc(CN2CCC3(CCCN(CC4CCC4)C3)C2)cn1` (stereo not given), the INHIBITION is reported as -57.4%. In the case of `Cc1cccc(CN2CCC(NCC3CNc4cc(C)nn4C3)CC2)c1` (stereo not given), the INHIBITION was 86.5%. On to `CC(C)N1CCO[C@H]2CN(C(=O)c3ccncc3F)C[C@H]21`, for which the INHIBITION is recorded as -88.4%. The figure for `COc1cc(N2CCC[C@]3(C(=O)O)CN(C(C)C)C[C@@H]3C2)ncn1` is -85.1%. The figure for `CN(C)CCN(CC1CCCO1)C(=O)Cc1cn2ccccc2n1` (stereo not given) is -90.1%; for `CNc1cc(C)nc(NC2CCCN(C3Cc4ccccc4C3)C2)n1` (stereo not given) it is 92.8%; for `CO[C@H]1CCN(C2CCC2)[C@@H]2CN(Cc3ccncc3)C[C@H]12` it is -41.2%. Take `CC(C)CNC(=O)N1C[C@H]2CCN[C@H]2C1`: the INHIBITION is 14%. For `Cc1cccc(CN2C(=O)CCC23CCNCC3)n1` the value was -102%.

Regarding `COc1ccc(C2SCC(=O)Nc3ccsc32)cc1OC` (stereo not given), the INHIBITION turned out to be -6.6%. Take `Cc1cc(N2CCCC(c3[nH]ncc3Cc3ccccc3)C2)nc(N)n1` (stereo not given): the INHIBITION stood at 73.6%.

For the compound `Cc1cccc(CN2CCOCC3(CCN(C4CCOCC4)C3)C2)c1` (stereo not given), the INHIBITION was determined as 78.6%.

With `Cc1cccc(CN2CCC[C@@H]3CN(C(=O)c4ccco4)C[C@@H]32)n1`, the INHIBITION is reported as -73.5%. For `CCc1ccc(CN(C)c2ccc(-c3nc(COC)no3)cn2)nc1` the value was 78.4%; for `Clc1cccc2c3c([nH]c12)CCN(Cc1cc2n(n1)CCCNC2)C3`, 89.7%; for `O=C(C1CC=CC1)N1CCC2(CC1)OCCO2`, -69.1%. The figure for `CCS(=O)(=O)NC[C@]12COC[C@H]1CN(Cc1cccnc1)C2` is -97.3%; for `COCCN1C[C@@H]2[C@@H](OC)CCN(Cc3ccncc3)[C@@H]2C1` it is 24.3%; for `Cc1nnc(N2CC[C@@H](OCC3CC3)[C@@H](Cc3ccccc3)C2)s1` it is 84.8%. For `O=C(c1cccnc1)N1CCO[C@@H]2CNC[C@@H]21` the value was -20.6%.

For `C[C@H](N)Cn1nc(-c2cccs2)oc1=O`, the INHIBITION was -106%. The figure for `Cc1nc(C2(NCc3cc(C#N)ccc3F)CCCCC2)no1` is -10.8%; for `CCCOc1ccc(C2SCC(=O)Nc3c2c(=O)[nH]n3C(C)C)cc1` (stereo not given) it is -95%; for `COc1ccc(C(=O)NCCCOC(C)c2ccccc2)c(OC)c1` (stereo not given) it is 78.9%. In the case of `c1cnc(NC[C@H]2OC[C@@H]3CCN(Cc4cccnc4)C[C@@H]32)nc1`, the INHIBITION was -37.6%. For the compound `C[C@@H]1CN(C2CCOC2)C[C@]12CCN(c1cccnc1)C2=O` (stereo not given in full), the INHIBITION is reported as -78.9%. For `CN(C)C(=O)COC[C@@]12CCC[C@@H]1CNC2` the value was -23.4%. Regarding `CCOC[C@H]1CC[C@H]2[C@H](CCN2Cc2c(C)noc2C)O1`, the INHIBITION is -13.8%. For the compound `O=C1CCSCC(C(=O)N2CCC3(CC2)OCCO3)N1` (stereo not given), the INHIBITION is -78%. Turning to `COCCN1CCC2(CC1)C(=O)Nc1ccc(C(=O)NC(C)C)cc12`, the INHIBITION is -102%. For `COCCN1CC=C(c2cccc(OC)c2)CC1` the value was 13.9%; for `Cc1cc(N2CCC(NCCOc3ccccc3)CC2)nc(C)n1`, 75.1%; for `O=C1N(c2cncnc2)CCC12CCCN(Cc1ccccn1)C2` (stereo not given), -36.2%.

`Cc1cc(CN2CC[C@H]3C[C@H](c4nccs4)O[C@@H]3C2)no1`: the INHIBITION was -108%. The figure for `Cc1cccc(CN2CCCCC23CCNC3)n1` (stereo not given) is 25.4%.

Consider `CCc1ccc2nc(NCCCN(CCO)CCO)cc(C)c2c1`, for which the INHIBITION came to 83.4%. The figure for `c1ccc(CN2CC[C@@H]3[C@@H](CO[C@@H]3CNc3ncccn3)C2)nc1` is -169%; for `COCC1CN(c2ccc(C#N)c(Cl)c2)CCO1` (stereo not given) it is -35.5%. For the compound `CCN1CCC2(COCc3c(C)nc(N4CCOCC4)nc32)C1` (stereo not given), the INHIBITION was -129%. `CCN1CCC2(CCC1=O)CN(c1nccc(N)n1)CCN2C` (stereo not given): the INHIBITION is listed as -4.03%. For `CN1Cc2ccccc2NC(=O)C12CCNC2` (stereo not given), the INHIBITION is on record as -33.4%.

`O=C(CC1CCCC1)N1C[C@@H]2C[C@@H]1CN2`: the INHIBITION was -57.9%.
